RecA splice inh = inhibitors of M. tuberculosis RecA intein splicing; P9WHJ3; cell-free RecA intein splicing, fluorescence; inhibition, % (concentration not given with the values); 290,000 tested, 0.75% active; AID 2221; in the data active means inhibition above about 30%; inconclusive means no clear call, values can overlap the other calls;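 further: 0% = vehicle wells and 100% = reference inhibitor control wells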
Mtb bLac sens = beta-lactam sensitization of Mtb H37Rv; M. tuberculosis H37Rv growth with meropenem, percent inhibition; 330,000 tested, 0.27% active; inhibition, % at 25 µM; AID 434955; call rule not given here;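 further: growth measured after seven days incubation then overnight dye step; 0% = bacteria only wells and 100% = bacteria with antibiotic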
Mtb FBA inh = inhibitors of M. tuberculosis fructose-bisphosphate aldolase; 360,000 tested, 2.3% active; inhibition, % at 1 µM; purified M. tuberculosis FBA, fluorescence read-out; in the data active means inhibition above about 27%;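 further: 0% = vehicle and 100% = reference inhibitor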
CCHFV vOTU inh = blocks the CCHF virus ovarian tumor domain protease; CCHFV vOTU protease, Pep-AMC fluorescence; inhibition, % at 11.5 µM; 370,000 tested, 0.55% active; further: 0% = vehicle wells with enzyme and 100% = no enzyme wells
GDH-TPI counter = GDH-TPI coupled enzyme inhibition counter-screen; GDH-TPI coupled enzyme counterscreen, NADH absorbance; inhibition, % at 4.8 µM; 360,000 tested, 1.2% active;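 further: 0% = DMSO wells and 100% = wells lacking the enzyme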
* marks the source's active call; other numbers are inactive results; ? = inconclusive; · = not tested or not shown; + = active, no number. Only some compounds are listed: those with a hit (about 4.2% of all), similar ones and a draw of the others. Unless noted, no stated cut-off is given here; in the data, active means inhibition above about 30%; inactive means the rest.

SMILES	RecA splice inh	Mtb bLac sens	Mtb FBA inh	CCHFV vOTU inh	GDH-TPI counter
COc1ccccc1NC(=O)COC(=O)c1c(NC(C)=O)sc(C)c1C	·	·	-3	0	8
COc1cc(/C=C(\C#N)c2nc3ccc(C)cc3[nH]2)cc([N+](=O)[O-])c1O	·	·	-19	13	17
CCC(=O)Nc1c(OC(=O)CC)ccc2c(C)cc(=O)oc12	-73	-7	140*	-160	10
Cc1ccc(/C=N/NC(=O)c2nnn(-c3nonc3N)c2C(C)C)o1	8	7	0	9	44*
CC(=O)Nc1ccc(NC(=O)Nc2cccc(Cl)c2)cc1	-5	7	-1	-1	5
Cc1cc(=O)c2c(ccc3c(=O)cc(C)[nH]c32)[nH]1	·	·	·	-12	·
CC(=O)Nc1ccc(N/C=C/C(=O)C(C)(C)C)cc1	2	8	2	-5	42*
CN(CC(=O)NC(=O)NCc1ccccc1)CC(=O)Nc1ccc(Cl)c(C(F)(F)F)c1	6	2	0	9	-7
CCCCn1nc2cc(C(=O)NCc3ccccc3)ccc2c1OCC	3	50	68*	-57	1
CCC(C)N1CCN(C(=O)C2CCN(S(=O)(=O)c3c(C)noc3/C=C/c3ccco3)CC2)CC1 (configuration not stated)	2	5	-1	13	38*
COc1ccc(S[C@]2(C(=O)N3CCN(C(C)=O)CC3)CC(=O)N(C(=O)/C=C/c3ccccc3)[C@@H]2c2ccc(OC)cc2)cc1	·	·	·	9	·
CCOc1ccc(C(=O)Nc2nnc(NC(=S)Nc3ccccc3)s2)cc1	-1	21	-2	9	40*
COC(=O)[C@]12C[C@H](CC(=O)N3CCCCC3)C(=O)N(Cc3ccc(Cl)cc3Cl)C1=C[C@H](C(C)(C)C)O[C@@H]2C	·	·	·	21	·
O=[N+]([O-])c1ccc(N=NNc2ccccc2)cc1	10	-4	78*	·	11
CCOc1ccc(NC(=O)c2ccc3[nH]c(=O)c(=O)[nH]c3c2)cc1	3	3	3	3	32*
Nc1nc(NCc2ccccc2)nc(NCCO)c1[N+](=O)[O-]	1	-6	-5	18	32*
CC(=O)c1ccc(N2CCN(C(=O)C3CCCN(c4ncnc5c4nc4n5CCCCC4)C3)CC2)cc1 (configuration not stated)	-1	1	3	7	31*
CCOc1cc(/C=N/n2c(C)nnc2C)ccc1O	-3	-9	3	8	40*
COc1cccc(CNC(=O)CN2CCCc3ccccc32)c1OC	·	·	·	-6	·
COc1ccc(-c2noc(C3CCCN(C(=O)Nc4cccc(C)c4)C3)n2)cc1 (configuration not stated)	·	·	·	4	·
Cc1cc(NCCCO)n2c(nc3ccccc32)c1C#N	-109	-9	181*	-48	10
CCCCc1cc(=O)oc2cc(OCC(=O)NCc3ccccn3)c(Cl)cc12	-2	-6	1	-1	3
Cc1cc(C[n+]2ccsc2N)c2ncccc2c1	-13	2	0	-17	8
Cc1nc(NC(=O)c2ccc(Br)s2)sc1C(=O)N(C)C	1	-4	0	7	35*
CCS(=O)(=O)Nc1ccc(C2=NN(C(=O)c3ccco3)C(c3ccc(C)cc3)C2)cc1 (configuration not stated)	12	15	3	·	24
SMILES	RecA splice inh	Mtb bLac sens	Mtb FBA inh	CCHFV vOTU inh	GDH-TPI counter
COc1ccc(/C(C)=N/N2C(=O)c3ccccc3NC2c2ccc(O)c(OC)c2)cc1 (configuration not stated)	-2	3	12	5	35*
COc1ccccc1/C=C/C=N/NC(=O)c1ccco1	0	-2	3	7	37*
Nc1nnc(CC(=O)N/N=C/c2ccc(-c3ccccc3Cl)o2)s1	3	5	0	13	39*
O=C(NC1CCCCN(Cc2cccc(Cl)c2)C1=O)c1cccs1 (configuration not stated)	·	·	·	10	·
O=[N+]([O-])c1cc(S(=O)(=O)N2CCOCC2)ccc1OCc1ccccc1C(F)(F)F	·	·	-1	19	8
CCOC(=O)c1c(C)n(C)c2ccc(OC(=O)c3ccco3)cc12	3	32	1	6	6
CCOC(=O)N[C@H](C(=O)N1CCC[C@H]1C(=O)NCCc1ccccc1Cl)c1ccccc1	·	·	·	10	·
COc1ccc(CCN(Cc2cccs2)S(=O)(=O)c2ccc(F)cc2)cc1OC	·	·	·	17	·
c1ccc(-c2ccc(C3=Nn4c(nnc4-c4ccccc4)SC3)cc2)cc1	·	·	·	10	·
C[C@@H]1ON(C)[C@H]2C[C@H]3c4[nH]c5cccc(Br)c5c4CCN3C(=O)[C@@H]12	·	·	·	-8	·
COc1ccc(N2C(=O)c3n[nH]c(C(C)C)c3C2c2ccccc2)cc1 (configuration not stated)	·	·	·	-3	·
CCn1c(NC(=O)c2ccc(COc3ccc(C)cc3[N+](=O)[O-])o2)nc2ccccc21	-2	70	1	14	32*
COc1ccc(/C=C2\SC(=O)N(CC(=O)NC3CCS(=O)(=O)C3)C2=O)cc1 (configuration not stated)	-2	-1	5	-7	39*
CCOC(=O)C(/C=C(\C#N)C(=O)OCC)=C(/N)N1CCN(c2ccc(Cl)cc2)CC1	-5	100	-1	20	59*
COCCCN1C(=O)[C@H](CC(=O)NCc2cccs2)[C@]2(C(=O)OC)CCCCC=C12	·	·	·	-1	·
COC(=O)c1cc(-c2cc3ccccc3s2)c(=O)n2c1CCC2	·	·	·	-16	·
Cc1cc2cc(CN(Cc3ccco3)S(=O)(=O)c3c(C)ccc4nsnc34)c(=O)[nH]c2cc1C	0	-2	-2	11	17
CCOC(=O)C1CCCN(C(=O)c2ccc(OCC)cc2)C1 (configuration not stated)	-4	5	+	-6	-6
CC(C)CCNC(=O)c1cn(CC(C)C)c(=O)c2c1c1ccccc1n2C	-3	-7	2	-6	4
COc1cccc(NC(=O)c2nc(SC)ncc2Cl)c1	0	-4	5	10	8
O=C(CCN1C(=O)S/C(=C\c2ccc(Cl)cc2)C1=O)Nc1ccc(C(=O)O)cc1	8	1	-2	7	-1
C[C@H]1CCCN1c1cccc2c1S(=O)(=O)N1CC[C@@H](C1)O2	·	·	·	-7	·
Cc1cc(C)cc(Cn2c3ccc(NC(=S)NCc4ccccc4F)cc3c(=O)n2C)c1	·	·	25	-19	5
Cc1ccc2nc(N/N=C\c3ccc([N+](=O)[O-])o3)nc(-c3ccccc3)c2c1	42*	100	-3	5	22
